In the library only some 1.2% were active in any assay of this set; here they are far more common.
NR5A2 inv ag: suppresses constitutive activity of human LRH-1; O00482; HEK293T StAR-luciferase reporter, LRH-1 transfected, 24 h; inhibition, % at 3.6 µM; 360,000 compounds, 0.13% hits;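 active = inhibition above the mean inhibition of all tested compounds plus 3 SD, cut at about 73% in these data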;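 also: 0% = DMSO wells and 100% = reporter-only cells lacking LRH-1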
NCOA1 inh: inhibitors of human steroid receptor coactivator 1 (SRC1) | Q15788 | AID 588354 | 360,000 compounds, 0.12% hits | HEK293 GAL4-SRC1 luciferase reporter, luminescence | inhibition, % at 3.6 µM;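 active = inhibition above the campaign mean plus 3 SD, with each screening campaign given its own cutoff, cut at about 60% in these data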;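 also: 0% = DMSO treated cells and 100% = gossypol at 36 µM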
LMP1 NFkB inh: Epstein-Barr LMP1 NF-kappaB reporter inhibition; LMP1-induced NF-kappaB luciferase reporter cells, luminescence; inhibition, % at 12.5 µM; 350,000 compounds, 0.69% hits; AID 504558; in the data active = inhibition above about 41%; inconclusive = no clear call, values can overlap the other calls;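 also: 0% = neutral control wells and 100% = reference inhibitor control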
Shn3 inh set2: reduces Shn3 3'UTR luciferase signal in osteoblasts | AID 588674 | 360,000 compounds, 0.52% hits | inhibition, % at 12.5 µM | Clone20 osteoblast Shn3 3'UTR firefly luciferase, 24 h;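 active = mean inhibition of at least 75% with every replicate also reaching 75%; inconclusive = mean inhibition at least 75% but some replicate below; inactive = mean inhibition below 75%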;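 also: 0% = median of neutral control wells and 100% = pilot-screen positive control compound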
SRC3 inh: inhibitors of human steroid receptor coactivator 3 (SRC3); 360,000 compounds, 0.17% hits; AID 588352; inhibition, % at 3.6 µM; HEK293 GAL4-SRC3 luciferase reporter, luminescence; Q9Y6Q9;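 active = inhibition above a per-campaign cutoff, the mean of all compounds plus 3 SD, cut at about 60% in these data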;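 also: 0% = DMSO-treated cells and 100% = gossypol-treated cells at 36 µM; higher means less SRC3-driven luciferase light from the GAL4 reporter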
NCOA2 inhibitor: inhibits human steroid receptor coactivator 2. HEK293 GAL4-SRC2 luciferase reporter, luminescence. inhibition, % at 9 µM. 370,000 compounds, 0.17% hits. AID 651957;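 active = inhibition above the mean inhibition of all tested compounds plus 3 SD, set per campaign, cut at about 52% in these data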;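 also: 0% = DMSO treated cells and 100% = cells given Gossypol at 36 µM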
Numbers without * were called inactive; ? = inconclusive; . = not tested or not shown; ! = not active in a repeat.

SMILES	NR5A2 inv ag	NCOA1 inh	LMP1 NFkB inh	Shn3 inh set2	SRC3 inh	NCOA2 inhibitor
COc1ccc(NC2=NCC(Cc3ccc(Br)cc3)S2)cc1 (stereo unspecified)	9.7	-14.3	65.7*	36.5	10.2	21.2
Cc1nc(N2CCN(C(=O)c3ccco3)CC2)c2c3c(sc2n1)CC(C)CC3 (stereo unspecified)	-10.1	-26.0	11.8	91.7*	9.4	-2.6
C[C@]12CC[C@@H]3c4ccc(OS(=O)(=O)O)cc4CC[C@H]3[C@@H]1CCC2=O	-28.0	-4.9	65.8*!	-15.2	0.9	3.8
Cc1ccc(SC(C)c2nc(-c3ccccc3)no2)cc1 (stereo unspecified)	13.5	-22.8	58.5*	-4.0	-16.9	-7.7
CC(=O)NC1CCCCN(C)C1=O (stereo unspecified)	.	.	.	.	.	-6.2
CCOC(=O)[C@@]12CCCC3=C1N(CCC3)C(=O)[C@H]2CC(=O)NCc1cccs1	.	.	.	.	.	8.3
Cc1ccc(-c2nc3cc(N)ccc3o2)cc1Br	-63.6	-125.6	-30.9	-65.4	-117.7	-22.1
Cc1oc(C(C)(C)C)cc1C(=O)Nc1ccc(C(=O)O)cc1	-180.6	-50.7	-8.3	-42.9	-52.8	-31.2
CCCC(=O)NC(c1ccc(Cl)cc1)c1ccc2cccnc2c1O (stereo unspecified)	77.1*	47.8	?	84.6	47.6	18.7
CN(C)S(=O)(=O)c1cccc(NC(=O)CNc2cccc(S(=O)(=O)N3CCCCC3)c2)c1	33.1	18.6	10.8	54.0	24.0	5.1
Brc1cccc(-c2cnco2)c1	21.1	-0.8	56.2*	26.2	-1.5	-6.0
Cc1cc(C2=NNC(=NC3CC3)SC2)c(C)n1-c1ccccc1F	89.5*	93.0*	77.9*	97.6*	88.5*	92.8*
N=c1c2c(n(Cc3ccc([N+](=O)[O-])cc3)c3c1CCC3)CCCC2	17.9	9.6	7.2	2.5	17.8	0.0
Cc1cccc(C(=O)NC2C(=O)NNC2c2ccc(Cl)cc2)c1 (stereo unspecified)	11.2	4.8	4.9	9.6	7.8	1.3
CCCCC1O[C@@H](C)[C@@H]2CN3CCc4c([nH]c5ccccc45)[C@@H]3C[C@@H]2N1C (stereo partly specified)	.	.	.	.	.	-18.1
COc1ccc(CCC(=O)Nc2cc([N+](=O)[O-])ccc2OC)cc1	5.3	-5.3	-2.8	-13.7	16.7	-7.5
CC(C)(C)c1ccc(S(=O)(=O)N2CCC(c3cn4ccccc4n3)CC2)cc1	.	.	.	.	.	4.0
CCCN(CCC)C(=O)C(CCC(=O)O)NC(=O)c1ccccc1 (stereo unspecified)	7.3	3.0	-4.4	-28.4	-6.0	15.7
CC(C)CC[n+]1ccccc1/C=C/c1ccc(N(C)C)cc1	90.9*	56.8	36.4	76.5	76.0*	16.3
CCc1c(-c2ccccc2Br)ncn1CCc1ccccc1OC	.	.	.	.	.	-0.2
O=C(Nc1ccncc1)c1cccc(S(=O)(=O)N2CCc3ccccc32)c1	33.8	26.4	22.2	91.3*	16.5	-3.8
CC(C)C(=O)Nc1cc(S(=O)(=O)N2CCOCC2)ccc1N1CCCCC1	-4.2	-17.1	0.8	-8.3	2.5	-4.5
Cn1c(O)c(N=NC(=S)Nc2ccccc2F)c2cc(S(=O)(=O)N3CCOCC3)ccc21	-1.6	2.8	38.8	72.1	4.4	2.2
NNC(=O)c1cccc(COc2ccc3c(c2)CCC3)c1	-303.7	-118.7	63.4*	20.9	-76.7	-37.2
c1ccc2c3c([nH]c2c1)C(C1CCCCC1)N(Cc1ncc[nH]1)CC3 (stereo unspecified)	2.2	-27.4	72.9*	16.5	10.1	12.8
O=C(NCc1ccccc1)[C@@H]1CCCN1C(=O)[C@H]1CCCN1C(=O)c1ccc(F)cc1F	.	.	.	.	.	13.0
c1ccc(OCCSc2nnc3sc4ccccc4n23)cc1	-70.1	-70.8	70.1*	22.0	-39.6	22.3
Cc1ccc(/C=C/C(=O)c2ccc([N+](=O)[O-])o2)cc1	.	.	.	.	.	0.4
N/C(=N\OC(=O)c1ccccc1)c1ccccn1	-87.9	-99.4	44.6*	22.7	-66.7	-17.4
COc1ccc(CCC(=O)Nc2ccc(C)c([N+](=O)[O-])c2)cc1	11.9	7.3	62.0*	-8.0	11.0	-2.9
